Unmarked numbers belong to inactive results. Records with an inconclusive call do not appear. Calls of active or inactive are those of the source. Unless noted, the call rests on the fitted dose curve; in most records, active means well fitted curve in either direction with a large enough effect (not every such curve was filed as active); inconclusive means small, poorly fitted or top-dose-only effect, or another doubt; inactive means flat fitted curve, though single readings scatter.

The nature of experiment [1]: AP1 Signaling Pathway (AID 357).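 Further: ME-180 reporter cells stimulated with EGF at its EC50 level; on the % scale 0 is the no-effect control and ±100 the full control effect.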 As to conditions: ME-180 AP-1-bla reporter, EGF-induced, beta-lactamase ratio, 5 h; at 17.2 µM (top of the series) unless noted. In outline:
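AP-1-bla ME-180 cells, Opti-MEM + 0.5% dialyzed FBS, plated overnight 37 °C. Cpd titration + EC50 EGF, 5 h 37 °C. CCF4 2.5 h RT; ex 405, em 460/530 ratio → %activity, AC50.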

Experiment [2] in a line: NFAT Signaling Pathway (AID 444).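 Further: carbachol stimulus at about its EC50 of 1 µM final; on the % scale 0 is the no-effect control and ±100 the full control effect.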 The settings on record: Jurkat NFAT-bla M1, carbachol, beta-lactamase ratio, 5 h; at 17.2 µM (top of the series) unless noted. Put shortly: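 Jurkat cells carrying an NFAT-driven β-lactamase reporter and co-transfected muscarinic M1 receptor were treated with compound plus carbachol (1 uM final, an EC50 level) for 5 h at 37 °C. CCF4 loading followed for 1 h at RT; 460/530 nm ratio gave %activity.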

Experiment [3] in a line: Stat Signaling Pathway (AID 446).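 Further: ME-180 cervical cancer cells given 40 pM IL-6 alongside compound; SIE-controlled beta-lactamase reporter measured as 460/530 nm FRET emission ratio; on the % scale 0 is the no-effect control and ±100 the full control effect.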 As to conditions: ME-180 (cervical carcinoma) SIE beta-lactamase reporter, IL-6 stimulated, 5 h; at 17.2 µM (top of the series) unless noted. In outline:
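ME-180 SIE-bla cells; overnight plating; cpd + IL-6 40 pM, 5 h, 37 C; LiveBLAzer 2.5 h RT; 460/530 nm emission ratio. Normalized to 300 pM IL-6 and 125 nM JAK inhibitor controls.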

For experiment [4], the target named is Glucocorticoid receptor (Homo sapiens) (UniProt P04150). Kind of experiment: GR-GFP Redistribution (AID 450;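 active means compounds whose dose series gives a full or clear partial fitted curve of increased nuclear translocation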; further: potency means the concentration at half of the fitted maximal effect).
Glucocorticoid receptor (Homo sapiens), sequence (P04150 whole entry, looked up): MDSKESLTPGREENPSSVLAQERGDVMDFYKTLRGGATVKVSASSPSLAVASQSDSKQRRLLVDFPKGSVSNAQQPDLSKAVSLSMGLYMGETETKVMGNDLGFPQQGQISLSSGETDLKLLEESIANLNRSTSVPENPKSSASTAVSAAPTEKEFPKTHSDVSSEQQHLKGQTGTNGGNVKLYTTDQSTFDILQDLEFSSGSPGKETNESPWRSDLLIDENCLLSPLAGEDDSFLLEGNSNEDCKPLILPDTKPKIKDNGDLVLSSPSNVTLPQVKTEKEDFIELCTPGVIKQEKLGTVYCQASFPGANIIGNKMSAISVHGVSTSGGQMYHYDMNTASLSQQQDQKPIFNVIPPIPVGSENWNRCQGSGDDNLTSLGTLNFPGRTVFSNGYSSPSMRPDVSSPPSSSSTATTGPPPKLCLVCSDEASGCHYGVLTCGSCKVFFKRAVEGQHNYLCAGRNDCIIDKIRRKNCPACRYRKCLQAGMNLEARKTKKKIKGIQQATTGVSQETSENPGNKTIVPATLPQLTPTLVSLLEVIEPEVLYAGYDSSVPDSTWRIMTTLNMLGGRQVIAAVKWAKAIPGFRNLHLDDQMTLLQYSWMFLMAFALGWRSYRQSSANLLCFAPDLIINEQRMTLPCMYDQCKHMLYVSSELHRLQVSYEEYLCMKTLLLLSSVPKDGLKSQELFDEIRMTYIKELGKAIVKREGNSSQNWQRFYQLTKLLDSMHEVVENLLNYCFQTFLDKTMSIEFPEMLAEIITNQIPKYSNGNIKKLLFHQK

For `CCCCCCOC(=O)CCn1[nH]c(=O)c2ccccc2c1=O`, the activity change, negative = inhibition is 13% in experiment [1] and 7.42% in experiment [2]. In addition, the activity, negative = inhibition in experiment [3] is -5.61%. For the same compound, the Potency in experiment [4] is greater than 20.6 µM.

As for `c1ccc(-c2nn3c(C4CCCCC4)nnc3s2)cc1`, the activity change, negative = inhibition in experiment [1] is -19.5%; in experiment [2] it was -5.79%. Moreover, the activity, negative = inhibition in experiment [3] is 18.2%. Besides, the Potency in experiment [4] is greater than 20.6 µM.

`Cc1ccc(N2C(=O)CC3(CC4C=CC3C4)C2=O)cc1` (stereo not drawn): the activity change, negative = inhibition in experiment [1] is 28.9%; in experiment [2], 4.88%. In experiment [3], the activity, negative = inhibition was 14%. Also, the Potency in experiment [4] is greater than 20.6 µM.

In the case of `COc1ccc(/C(O)=C2\C(=O)C(=O)N(c3cc(C)on3)C2c2cccc(OC)c2OC)cc1C` (stereo not drawn), the activity change, negative = inhibition was -5.37% in experiment [1] and 6.15% in experiment [2]. Further, the activity, negative = inhibition in experiment [3] is -17.9%. Further, in experiment [4], the Potency is greater than 20.6 µM.

Consider `CC1(C)Cc2ccccc2-c2c1c(=O)n(-c1ccccc1)c1nnnn21`, for which the activity change, negative = inhibition in experiment [1] is -13.7%; in experiment [2], -24.9%. For the same compound, the activity, negative = inhibition in experiment [3] is 2.44%. In experiment [4], the Potency is greater than 20.6 µM.

For the compound `c1ccc(OCc2nn3c(-c4cccnc4)nnc3s2)cc1`, the activity change, negative = inhibition in experiment [1] was -6.61%; in experiment [2], 2.29%. Further, the activity, negative = inhibition in experiment [3] is -4.47%. Besides, the Potency in experiment [4] is greater than 20.6 µM.

Turning to `CCCCc1nc(N2CCOCC2)c(C#N)c2c1CCCC2`, the activity change, negative = inhibition in experiment [1] was -10.8%; in experiment [2] it was -27.2%. Moreover, in experiment [3], the activity, negative = inhibition was -8.28%. For the same compound, the Potency in experiment [4] was greater than 20.6 µM.

On to `CCN(CC)CCOC(=O)C1(c2ccc(OC)c(OC)c2)CCCC1`, for which the figures for the activity change, negative = inhibition in experiment [1] and in experiment [2] were 10.4% and -82.2% (active), respectively. In addition, in experiment [3], the activity, negative = inhibition was 11%. Further, in experiment [4], the Potency was greater than 20.6 µM.

Take `COc1ccccc1C1/C(=C(/O)c2ccc(C)cc2)C(=O)C(=O)N1CCN1CCOCC1` (stereo not drawn): the values for the activity change, negative = inhibition in experiment [1] and in experiment [2] were -9.75% and 19.8%, respectively. In addition, the activity, negative = inhibition in experiment [3] was 1.99%. Besides, in experiment [4], the Potency is greater than 20.6 µM.

Take `CN1CC(=O)Nc2ccc(F)cc2C1=O`: the activity change, negative = inhibition was 13.4% in experiment [1] and -4.14% in experiment [2]. For the same compound, the activity, negative = inhibition in experiment [3] is 3.5%. For the same compound, the Potency in experiment [4] was greater than 20.6 µM.

Turning to `CC(C(=O)N(C)C)N(C#N)c1nc(N(C)C)nc(N(C)C)n1` (stereo not drawn), the activity change, negative = inhibition was 1.24% in experiment [1] and 2.25% in experiment [2]. Also, the activity, negative = inhibition in experiment [3] was -6.97%. The Potency in experiment [4] is greater than 20.6 µM.

Consider `COc1ccc2c(c1)C1(C)CC(C)(C)N2C(=O)N1c1ccccc1` (stereo not drawn), for which the values for the activity change, negative = inhibition in experiment [1] and in experiment [2] were -24.6% and 24.8%, respectively. Moreover, the activity, negative = inhibition in experiment [3] is -17.2%. For the same compound, in experiment [4], the Potency was greater than 20.6 µM.

As for `COc1ccc(CC(=O)OCN2C(=O)c3ccccc3C2=O)cc1`, the activity change, negative = inhibition in experiment [1] is 11.9%; in experiment [2], -7.12%. Besides, in experiment [3], the activity, negative = inhibition is -0.768%. Also, the Potency in experiment [4] was greater than 20.6 µM.

Regarding `CCc1nc2c(sc3nc(N4CCOCC4)c4c(c32)CC(C)(C)OC4)c(=O)o1`, the activity change, negative = inhibition in experiment [1] was 3.92%; in experiment [2], -0.695%. Besides, the activity, negative = inhibition in experiment [3] is -6.95%. Further, the Potency in experiment [4] was greater than 20.6 µM.

On to `COc1cccc(NC(=O)CC2SC(=Nc3ccccc3)NC2=O)c1` (stereo not drawn), for which the results for the activity change, negative = inhibition in experiment [1] and in experiment [2] were -10.5% and 2.42%, respectively. For the same compound, the activity, negative = inhibition in experiment [3] was -17.8%. For the same compound, the Potency in experiment [4] was greater than 20.6 µM.

`CC(=O)OCC(=O)[C@@]1(O)CC[C@H]2[C@@H]3CCC4=CC(=O)C=C[C@]4(C)[C@@]3(Cl)[C@@H](Cl)C[C@@]21C`: the activity change, negative = inhibition is 11.8% in experiment [1] and -9% in experiment [2]. Besides, the activity, negative = inhibition in experiment [3] was -0.258%. Besides, the Potency in experiment [4] was 0.0078 µM (active).

In the case of `O=C(Cc1cscn1)c1ccc(O)cc1O`, the activity change, negative = inhibition in experiment [1] was 4.71%; in experiment [2] it was 4.07%. Besides, the activity, negative = inhibition in experiment [3] is 12.7%. Besides, in experiment [4], the Potency was greater than 20.6 µM.

`CCCC(=O)N1CCN(c2nc(CC(C)C)c3c(c2C#N)CCC3)CC1`: the activity change, negative = inhibition in experiment [1] is -11.7%; in experiment [2] it was -18.4%. Besides, the activity, negative = inhibition in experiment [3] was -1.27%. Further, the Potency in experiment [4] is greater than 20.6 µM.

As to `O=C1CCC(=O)N1c1nc2nc(-c3ccccc3)cc(-c3ccccc3)n2n1`, the activity change, negative = inhibition is -12.9% in experiment [1] and 6.64% in experiment [2]. Also, the activity, negative = inhibition in experiment [3] was -1.33%. For the same compound, the Potency in experiment [4] is greater than 20.6 µM.

In the case of `Cn1c[n+](C)cc1/C=N/O`, the activity change, negative = inhibition was 6.85% in experiment [1] and 4.23% in experiment [2]. In experiment [3], the activity, negative = inhibition is -2.71%. In experiment [4], the Potency is greater than 20.6 µM.

`Cc1c(C2CC(=O)N(c3ccccc3)C2=O)[nH]n(-c2ccccc2)c1=O` (stereo not drawn): the values for the activity change, negative = inhibition in experiment [1] and in experiment [2] were -2.21% and -3.65%, respectively. The activity, negative = inhibition in experiment [3] was 1.65%. In experiment [4], the Potency was greater than 20.6 µM.

With `COc1ccccc1N1CCN(CCOc2c(OC)cccc2OC)CC1`, the activity change, negative = inhibition is 12.4% in experiment [1] and 12.8% in experiment [2]. Further, the activity, negative = inhibition in experiment [3] was 2.04%. Also, in experiment [4], the Potency is greater than 20.6 µM.

With `CCOC(=O)c1c(-c2cccs2)csc1NC(=O)CCCC(=O)O`, the activity change, negative = inhibition is -7.6% in experiment [1] and -2.47% in experiment [2]. The activity, negative = inhibition in experiment [3] was -0.962%. Also, in experiment [4], the Potency was greater than 20.6 µM.

Regarding `CNS(=O)(=O)c1cccc2nsnc12`, the values for the activity change, negative = inhibition in experiment [1] and in experiment [2] were 6.07% and 4%, respectively. Moreover, the activity, negative = inhibition in experiment [3] was 14.7%. The Potency in experiment [4] is greater than 20.6 µM.

As for `COc1ccc(C2(CN(C(C)=O)C(C)=O)CCCC2)cc1OC`, the figures for the activity change, negative = inhibition in experiment [1] and in experiment [2] were 4.19% and 4.27%, respectively. Besides, in experiment [3], the activity, negative = inhibition was 1.89%. The Potency in experiment [4] was greater than 20.6 µM.

As for `Cc1ccc(-c2ccccc2NC(=O)C2C3C=CC(C3)C2C(=O)O)o1` (stereo not drawn), the activity change, negative = inhibition was -3.25% in experiment [1] and -9.53% in experiment [2]. For the same compound, the activity, negative = inhibition in experiment [3] is 11.2%. The Potency in experiment [4] was greater than 20.6 µM.

As to `CC(C)OC(=O)c1sc2nc3c(cc2c1N)C(=O)CCC3`, the activity change, negative = inhibition in experiment [1] was -5.75%; in experiment [2], 7.77%. In addition, the activity, negative = inhibition in experiment [3] is -1.01%. For the same compound, the Potency in experiment [4] is greater than 20.6 µM.

Turning to `O=C(CC1SC2=NCCN2C1=O)Nc1ccccc1` (stereo not drawn), the activity change, negative = inhibition in experiment [1] was 4.21%; in experiment [2], 19%. In addition, in experiment [3], the activity, negative = inhibition is -5.25%. The Potency in experiment [4] is greater than 20.6 µM.

On to `CC(C)Cc1nc(NCCN2CCOCC2)c(C#N)c2c1COC(C)(C)C2`, for which the activity change, negative = inhibition was -8.99% in experiment [1] and -9.59% in experiment [2]. For the same compound, the activity, negative = inhibition in experiment [3] is 19.2%. Also, the Potency in experiment [4] is greater than 20.6 µM.

Consider `COc1cc(-c2nn3c(-c4ccccn4)nnc3s2)cc(OC)c1OC`, for which the results for the activity change, negative = inhibition in experiment [1] and in experiment [2] were 1.69% and 10.9%, respectively. Also, the activity, negative = inhibition in experiment [3] is 1.47%. The Potency in experiment [4] is greater than 20.6 µM.

For the compound `Cc1nc(Nc2ncc3c(n2)CCCC3=O)nc2ccccc12`, the values for the activity change, negative = inhibition in experiment [1] and in experiment [2] were 16.8% and 19.8%, respectively. In addition, the activity, negative = inhibition in experiment [3] is 0.527%. Moreover, the Potency in experiment [4] is greater than 20.6 µM.

For the compound `COc1cc(C2C3C(=O)N(c4ccccc4)C(=O)C3ON2c2ccccc2)ccc1O` (stereo not drawn), the values for the activity change, negative = inhibition in experiment [1] and in experiment [2] were 2.35% and 7.65%, respectively. Also, the activity, negative = inhibition in experiment [3] is -2.83%. Further, the Potency in experiment [4] is greater than 20.6 µM.

As for `COc1ccc(CCNc2nc3c(c(=O)n(C)c(=O)n3C)n2C)cc1OC`, the activity change, negative = inhibition in experiment [1] is -2.56%; in experiment [2] it was 3.63%. The activity, negative = inhibition in experiment [3] was -0.466%. In addition, in experiment [4], the Potency is greater than 20.6 µM.

As to `CCCCOC(=O)CSC1=C(C#N)C(c2ccccc2OC)C(C#N)C(=O)N1` (stereo not drawn), the values for the activity change, negative = inhibition in experiment [1] and in experiment [2] were -23.2% and 20.9%, respectively. Besides, in experiment [3], the activity, negative = inhibition was -14%. The Potency in experiment [4] was greater than 20.6 µM.

In the case of `COc1cccc(C2CC(c3ccccc3Cl)n3nc(N)nc3N2)c1` (stereo not drawn), the results for the activity change, negative = inhibition in experiment [1] and in experiment [2] were -5.25% and -4.65%, respectively. The activity, negative = inhibition in experiment [3] is -3.07%. In addition, the Potency in experiment [4] was greater than 20.6 µM.

Turning to `O=C1C(=O)N(CCN2CCOCC2)C(c2ccccn2)/C1=C(/O)c1ccc(F)cc1` (stereo not drawn), the activity change, negative = inhibition is 10.4% in experiment [1] and 21.3% in experiment [2]. In experiment [3], the activity, negative = inhibition was -1.73%. The Potency in experiment [4] was greater than 20.6 µM.

For the compound `CN1CCc2c(n(CC(O)CN3C(=O)c4ccccc4S3(=O)=O)c3ccccc23)C1=O` (stereo not drawn), the values for the activity change, negative = inhibition in experiment [1] and in experiment [2] were 27.1% and 6.52%, respectively. Further, in experiment [3], the activity, negative = inhibition was -6.51%. In experiment [4], the Potency is greater than 20.6 µM.

These data come from PubChem BioAssay (NCATS).
